Experimental findings from PubChem BioAssay (EPA / NIEHS) are described below.

Assay [1] can be described thus: ATG_CRE_CIS: Attagene CIS-FACTORIAL HepG2 Assay for human cAMP Responsive Element (CRE) binding protein 3 (AID 2282926). As to conditions: HepG2 CRE cis-reporter, Attagene multiplexed mRNA; actives raise or lower the signal. The procedure, abridged:
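HepG2 cells transiently transfected with a multiplexed reporter library (CRE-driven unit among them) were dosed for 24 h. Reporter mRNA was quantified by RT-PCR, fluorescent labelling, HpaI digestion and capillary electrophoresis, with bidirectional fitting against DMSO baseline.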

In assay [2] the target is CCAAT/enhancer-binding protein beta (Homo sapiens) (UniProt P17676). The assay is described as follows: ATG_C_EBP_CIS: Attagene CIS-FACTORIAL HepG2 Assay for human CCAAT/Enhancer Binding Protein (C/EBP) beta (AID 2282927). Conditions: HepG2 Attagene cis-factorial transcription factor reporter; actives raise or lower the signal. The procedure, abridged: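 HepG2, transient MRTU transfection, 24 h treatment. RT-PCR plus CE fluorescence; DMSO negative control, bidirectional fit.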

A short description of assay [3]: ATG_CMV_CIS: Attagene CIS-FACTORIAL HepG2 Assay for human CMV (Internal Marker) (AID 2282928).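 Also: endpoint acts as a background internal control marker rather than a target.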 Conditions: HepG2 CMV promoter reporter, transcription factor profiling; actives raise or lower the signal. The procedure, abridged:
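HepG2 cells transiently transfected with multiple cis-regulated reporter units; 24 h compound exposure. Reporter mRNA quantified by RT-PCR, 6-FAM primer-extension labeling, HpaI digestion and capillary electrophoresis; bidirectional fitting against DMSO baseline.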

Assay [4] is described as follows: ATG_DR4_LXR_CIS: Attagene CIS-FACTORIAL HepG2 Assay for human Liver X Receptor (LXR), DR4 submotif (AID 2282929). As to conditions: HepG2 Attagene DR4 cis-reporter, mRNA transcription; actives raise or lower the signal. Put shortly:
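HepG2 cells transiently transfected with cis-promoter-driven multiplexed reporter units (DR4 element) were dosed for 24 h. Reporter mRNA was quantified by RT-PCR, fluorescent primer extension, HpaI digestion and capillary electrophoresis; bidirectional fitting versus DMSO baseline.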

The target of assay [5] is Aryl hydrocarbon receptor (Homo sapiens) (UniProt P35869). Description: ATG_Ahr_CIS: Attagene CIS-FACTORIAL HepG2 Assay for human Aryl Hydrocarbon Receptor (Ahr) (AID 2282930). Conditions: HepG2 AhR cis-factorial reporter transcription; actives raise or lower the signal. Put shortly: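 Endogenous factor activity is tracked through cis-promoter reporter units transfected into HepG2 cells. Transcript levels at 24 h are read by fluorescent RT-PCR and capillary electrophoresis, with activity in either direction scored relative to DMSO.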

Assay [6] is described as follows: ATG_AP_1_CIS: Attagene CIS-FACTORIAL HepG2 Assay for human Activator Protein 1 (AP-1) (AID 2282931). Conditions: HepG2 Attagene cis-factorial AP-1 reporter mRNA; actives raise or lower the signal. The procedure, abridged:
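HepG2 cells transiently transfected with cis-element-driven multiplex reporter units; 24 h compound exposure. Reporter mRNA quantified by RT-PCR, FAM-labelled fragments resolved by capillary electrophoresis; bidirectional fit versus DMSO baseline.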

Assay [7] in a line: ATG_AP_2_CIS: Attagene CIS-FACTORIAL HepG2 Assay for human Activator Protein 2 (AP-2) (AID 2282932). As to conditions: HepG2 AP-2 cis-reporter, Attagene transcription factor profiling; actives raise or lower the signal. The procedure, abridged:
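Multiplexed mRNA reporter assay in HepG2: cis-regulated units report endogenous factor activity after 24 h treatment. Fluorescence from capillary electrophoresis of RT-PCR products gives the signal, with DMSO as baseline.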

Assay [8] in a line: ATG_BRE_CIS: Attagene CIS-FACTORIAL HepG2 Assay for human Bone Morphogenetic Protein (BMP) Response Element (BRE) (AID 2282933). Conditions: HepG2 BMP response element reporter, Attagene transcription factor profiling; actives raise or lower the signal. The procedure, abridged: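 Endogenous transcription factor activity at a BMP response element was monitored in transfected HepG2 cells 24 h after dosing. Fluorescent RT-PCR products were resolved by capillary electrophoresis, and activity was fitted in both directions versus DMSO.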

Assay [9] deals with Retinoic acid receptor alpha (Homo sapiens) (UniProt P10276). Description: ATG_DR5_RAR_CIS: Attagene CIS-FACTORIAL HepG2 Assay for human Retinoic Acid Receptor Alpha (RARE), DR5 submotif (AID 2282934). Conditions: HepG2 Attagene cis-factorial RARE DR5 reporter, mRNA; actives raise or lower the signal. The procedure, abridged: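 After 24 h of chemical exposure, transiently transfected HepG2 cells were lysed for total RNA; the DR5-regulated reporter transcript was quantified via RT-PCR and capillary electrophoresis, with activity fitted bidirectionally against DMSO.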

The target of assay [10] is Transcription factor E2F1 (Homo sapiens) (UniProt Q01094). The assay is described as follows: ATG_E2F_CIS: Attagene CIS-FACTORIAL HepG2 Assay for human E2F Transcription Factor 1 (AID 2282935). Conditions: HepG2 Attagene cis-reporter, E2F reporter RNA transcripts; actives raise or lower the signal. The procedure, abridged: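 Measures reporter transcript levels via RT-PCR with capillary electrophoresis detection in HepG2 cells harboring cis-regulated reporter units; 24 h post-dose; bidirectional curve fitting with DMSO as baseline.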

The nature of assay [11]: ATG_E_Box_CIS: Attagene CIS-FACTORIAL HepG2 Assay for human Enhancer Box (E-box) (AID 2282936). Conditions: HepG2 E-box cis-reporter transcription, actives raise or lower the signal. Put shortly: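 First, HepG2 cells receive multiple cis-regulated reporter constructs by transient transfection. Next, chemicals are applied for 24 h. Finally, reporter mRNA is quantified via RT-PCR and capillary electrophoresis, with DMSO as baseline.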

Assay [12] is described as follows: ATG_M_61_CIS: Attagene CIS-FACTORIAL HepG2 Assay for M61 Transcription Factor (Internal Marker) (AID 2282937). Conditions: HepG2 Attagene CIS-FACTORIAL M61 internal marker reporter; actives raise or lower the signal. The procedure, abridged:
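HepG2 cells transiently transfected with cis-element-driven multiple reporter transcription units, dosed for 24 h. Reporter mRNA measured by RT-PCR, 6-FAM primer-extension labelling, HpaI digestion and capillary electrophoresis; bidirectional fit versus DMSO baseline.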

The nature of assay [13]: ATG_EGR_CIS: Attagene CIS-FACTORIAL HepG2 Assay for human Early Growth Response 1 (EGR1) (AID 2282938). As to conditions: HepG2 Attagene CIS-FACTORIAL EGR reporter mRNA; actives raise or lower the signal. Put shortly: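 HepG2 cells transiently transfected with cis-promoter-driven multiplexed reporter transcription units; reporter mRNA measured 24 h after compound dosing by RT-PCR, 6-FAM primer extension, HpaI digestion and capillary electrophoresis. Bidirectional fit versus DMSO baseline.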

A short description of assay [14]: ATG_M_19_CIS: Attagene CIS-FACTORIAL HepG2 Assay for M19 Transcription Factor (Internal Marker) (AID 2282939). As to conditions: HepG2 Attagene CIS-FACTORIAL M19 internal marker reporter; actives raise or lower the signal. Put shortly:
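Background-control endpoint from a multiplexed HepG2 reporter panel. Cells carrying cis-regulated reporter constructs are treated 24 h, then reporter transcripts are amplified, fluorescently labelled and sized by capillary electrophoresis. DMSO defines baseline.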

The nature of assay [15]: ATG_ERE_CIS: Attagene CIS-FACTORIAL HepG2 Assay for Estrogen Response Element (ERE) (AID 2282940). As to conditions: HepG2 ERE cis-reporter, Attagene RNA transcript; actives raise or lower the signal. The procedure, abridged: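 Cells used were human hepatoma HepG2, transfected with multiple reporter transcription units under cis-regulatory promoters. Reporter mRNA, read 24 h post-dosing via fluorescent RT-PCR products on capillary electrophoresis, was fitted bidirectionally relative to DMSO.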

Assay [16] is described as follows: ATG_Ets_CIS: Attagene CIS-FACTORIAL HepG2 Assay for human Erythroblast Transformation Specific (ETS) (AID 2282941). Conditions: HepG2 ETS cis-reporter transcription, actives raise or lower the signal. Put shortly: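 HepG2 cells transiently transfected with cis-promoter reporter transcription units were dosed for 24 h; reporter mRNA was measured by RT-PCR, 6-FAM primer extension, HpaI digestion and capillary electrophoresis, with bidirectional fitting against DMSO baseline.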

Assay [17] has as its target Hepatocyte nuclear factor 3-beta (Homo sapiens) (UniProt Q9Y261). Description: ATG_FoxA2_CIS: Attagene CIS-FACTORIAL HepG2 Assay for human Forkhead box A2 (FOXA2) (AID 2282942). As to conditions: HepG2 cis-reporter transcription factor activity, 24 h; actives raise or lower the signal. Put shortly:
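HepG2 cells transiently transfected with multiple cis-regulated reporter transcription units, dosed for 24 h. Reporter mRNA measured by RT-PCR, 6-FAM labelling, HpaI digestion and capillary electrophoresis; bidirectional fitting against DMSO baseline.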

The nature of assay [18]: ATG_FoxO_CIS: Attagene CIS-FACTORIAL HepG2 Assay for human Forkhead box O (FoxO) (AID 2282943). As to conditions: HepG2 Attagene cis-reporter, FoxO element, mRNA; actives raise or lower the signal. The procedure, abridged: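 Transfected HepG2 reporter cells exposed to test chemical for 24 h; reporter RNA measured by reverse transcription, PCR and fluorescent capillary electrophoresis; curves fitted for increases and decreases against DMSO.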

The nature of assay [19]: ATG_GATA_CIS: Attagene CIS-FACTORIAL HepG2 Assay for human GATA Binding Protein (AID 2282944). Conditions: HepG2 GATA cis-element reporter, Attagene multiplex mRNA; actives raise or lower the signal. The procedure, abridged:
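Endogenous transcription factor activity was captured through cis-promoter-driven reporters in transfected HepG2 cells. After 24 h exposure, reporter transcripts were quantified by RT-PCR with fluorescent capillary electrophoresis, and responses fitted both directions against DMSO.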

The nature of assay [20]: ATG_GLI_CIS: Attagene CIS-FACTORIAL HepG2 Assay for human Zinc Finger Protein GLI1 (AID 2282945). Conditions: HepG2, Attagene cis-factorial reporter mRNA, GLI element; actives raise or lower the signal. The procedure, abridged:
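Transiently transfected HepG2 cells report endogenous transcription factor activity via cis-element-driven reporter units. After 24 h compound exposure, reporter mRNA was measured by RT-PCR with capillary electrophoresis; bidirectional fitting against DMSO baseline.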

Structures are written as SMILES. The source made the active and inactive calls. The calls were made as follows: active = hit-call score of the fitted dose curve at least 0.9, where 1 is the maximum; inactive = score below 0.9.

Chain of Transcription factor E2F1 (Homo sapiens) (Q01094 whole entry, looked up): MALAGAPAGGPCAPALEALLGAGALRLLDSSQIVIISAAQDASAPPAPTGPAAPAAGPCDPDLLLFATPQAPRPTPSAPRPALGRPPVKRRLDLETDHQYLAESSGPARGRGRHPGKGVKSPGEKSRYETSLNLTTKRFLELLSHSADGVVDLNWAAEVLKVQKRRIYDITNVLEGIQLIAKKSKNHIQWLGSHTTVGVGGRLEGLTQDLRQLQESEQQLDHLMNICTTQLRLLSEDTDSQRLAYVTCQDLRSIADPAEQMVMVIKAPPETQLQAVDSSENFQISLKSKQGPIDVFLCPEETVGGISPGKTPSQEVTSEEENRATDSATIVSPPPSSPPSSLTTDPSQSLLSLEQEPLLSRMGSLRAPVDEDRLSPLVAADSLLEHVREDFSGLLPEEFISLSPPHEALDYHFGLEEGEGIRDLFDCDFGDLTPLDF
Chain of CCAAT/enhancer-binding protein beta (Homo sapiens) (P17676 whole entry, looked up): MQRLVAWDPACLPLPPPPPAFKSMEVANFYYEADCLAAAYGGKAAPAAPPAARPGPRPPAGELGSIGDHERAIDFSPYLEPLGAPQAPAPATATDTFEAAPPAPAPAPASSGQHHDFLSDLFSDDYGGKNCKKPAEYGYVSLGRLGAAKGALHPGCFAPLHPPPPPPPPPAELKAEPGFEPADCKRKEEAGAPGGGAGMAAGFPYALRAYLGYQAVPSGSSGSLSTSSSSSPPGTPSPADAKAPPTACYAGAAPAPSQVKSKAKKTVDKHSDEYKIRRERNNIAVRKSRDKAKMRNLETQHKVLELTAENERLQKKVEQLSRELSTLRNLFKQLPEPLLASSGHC
Chain of Hepatocyte nuclear factor 3-beta (Homo sapiens) (Q9Y261 whole entry, looked up): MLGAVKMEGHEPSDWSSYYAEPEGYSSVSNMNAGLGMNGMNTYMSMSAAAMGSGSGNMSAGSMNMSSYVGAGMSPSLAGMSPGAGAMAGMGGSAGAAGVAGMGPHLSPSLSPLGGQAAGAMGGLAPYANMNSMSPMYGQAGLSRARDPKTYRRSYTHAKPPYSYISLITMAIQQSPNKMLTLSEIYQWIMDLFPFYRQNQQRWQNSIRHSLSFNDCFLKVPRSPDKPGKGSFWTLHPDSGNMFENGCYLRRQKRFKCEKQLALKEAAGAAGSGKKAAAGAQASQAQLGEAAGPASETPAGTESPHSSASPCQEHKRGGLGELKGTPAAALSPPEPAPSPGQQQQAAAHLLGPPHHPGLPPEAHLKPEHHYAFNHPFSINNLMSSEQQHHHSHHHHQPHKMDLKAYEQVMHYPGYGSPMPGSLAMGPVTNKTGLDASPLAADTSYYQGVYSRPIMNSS
Chain of Aryl hydrocarbon receptor (Homo sapiens) (P35869 whole entry, looked up): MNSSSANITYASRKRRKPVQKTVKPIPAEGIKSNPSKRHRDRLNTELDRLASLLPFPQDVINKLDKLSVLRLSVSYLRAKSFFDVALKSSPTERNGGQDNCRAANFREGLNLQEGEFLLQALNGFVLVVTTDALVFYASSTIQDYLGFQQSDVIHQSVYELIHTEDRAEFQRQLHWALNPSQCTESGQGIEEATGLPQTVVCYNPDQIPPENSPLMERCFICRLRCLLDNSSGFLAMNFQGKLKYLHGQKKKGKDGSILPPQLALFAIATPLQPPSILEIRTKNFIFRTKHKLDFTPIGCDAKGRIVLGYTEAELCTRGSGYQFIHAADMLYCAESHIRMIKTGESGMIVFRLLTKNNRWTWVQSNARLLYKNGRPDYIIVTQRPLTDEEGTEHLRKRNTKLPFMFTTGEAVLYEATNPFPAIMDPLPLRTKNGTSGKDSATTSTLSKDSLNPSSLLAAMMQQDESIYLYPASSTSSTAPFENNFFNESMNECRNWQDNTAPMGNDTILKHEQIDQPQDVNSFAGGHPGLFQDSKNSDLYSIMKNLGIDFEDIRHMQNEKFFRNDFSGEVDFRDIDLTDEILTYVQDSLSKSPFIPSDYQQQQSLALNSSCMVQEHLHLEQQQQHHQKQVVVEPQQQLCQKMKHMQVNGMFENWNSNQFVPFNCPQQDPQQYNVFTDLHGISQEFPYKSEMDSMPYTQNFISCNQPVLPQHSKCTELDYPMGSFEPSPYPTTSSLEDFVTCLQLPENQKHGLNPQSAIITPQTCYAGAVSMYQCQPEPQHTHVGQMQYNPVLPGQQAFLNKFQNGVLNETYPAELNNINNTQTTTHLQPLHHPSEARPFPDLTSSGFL
Chain of Retinoic acid receptor alpha (Homo sapiens) (P10276 whole entry, looked up): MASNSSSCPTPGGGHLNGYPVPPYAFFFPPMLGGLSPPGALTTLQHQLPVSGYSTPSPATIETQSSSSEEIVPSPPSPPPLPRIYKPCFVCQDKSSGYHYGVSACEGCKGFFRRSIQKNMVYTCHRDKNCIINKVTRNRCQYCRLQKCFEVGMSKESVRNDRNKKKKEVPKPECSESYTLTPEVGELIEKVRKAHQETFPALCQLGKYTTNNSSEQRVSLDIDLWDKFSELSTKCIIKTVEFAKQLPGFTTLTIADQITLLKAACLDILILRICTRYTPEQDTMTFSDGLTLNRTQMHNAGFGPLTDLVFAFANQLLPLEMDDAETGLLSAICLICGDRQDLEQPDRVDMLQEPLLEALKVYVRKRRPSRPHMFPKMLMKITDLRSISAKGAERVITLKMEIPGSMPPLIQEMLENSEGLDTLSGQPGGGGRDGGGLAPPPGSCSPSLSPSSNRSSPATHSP

Take `NC(=O)c1ccccc1O`: the result in [1], in assay [2], in assay [3], in assay [4], in [5] and in [6] was inactive. Besides, the molecule was classed as inactive in assay [7], in assay [8], in assay [9], in assay [10], in [11] and in assay [12]. Also, the molecule was called inactive in assay [13], in assay [14], in assay [15], in [16], in assay [17] and in assay [18]. In addition, the call in assay [19] and in assay [20] was inactive.

For the molecule `CN(C)c1ccc(N=Nc2ccccc2C(=O)O)cc1`, the outcome in [1], in assay [2], in assay [5], in assay [7], in assay [8] and in [9] was inactive. For the same molecule, the outcome in assay [10], in [12], in assay [14], in assay [15], in [16] and in assay [17] was inactive. The outcome in assay [19] and in assay [20] was inactive. The AC50 (commonly the concentration giving half of the maximal activity seen) is 137 µM (active) in assay [3]; 29.7 µM (active) in assay [4]; 37.7 µM (active) in assay [6]; 15.6 µM (active) in assay [11]; 47.4 µM (active) in assay [13]; 66.9 µM (active) in assay [18].

For the molecule `CCCCCCC1(C)CCC(=O)O1` (stereo not given), the call in assay [1], in [2], in assay [3], in assay [4], in [6] and in assay [7] was inactive. Besides, the result in [8], in [9], in assay [10], in assay [11], in assay [12] and in [13] was inactive. The molecule was classed as inactive in [14], in assay [15], in assay [16], in assay [17], in assay [18] and in [19]. The result in assay [20] was inactive. Also, the AC50 in assay [5] is 44.4 µM (active).

With `CCCCCCC(O)CO` (stereo not given), the outcome in [1], in [2], in assay [3], in [4], in assay [5] and in [6] was inactive. The outcome in assay [7], in assay [8], in assay [9], in assay [10], in assay [11] and in [12] was inactive. Further, the molecule was classed as inactive in [13], in assay [14], in [15], in assay [16], in assay [17] and in assay [18]. For the same molecule, the outcome in assay [19] and in [20] was inactive.

Turning to `Cc1cccc(OCCOc2cccc(C)c2)c1`, the outcome in assay [1], in assay [2], in assay [3], in assay [4], in assay [5] and in assay [6] was inactive. Further, the molecule was classed as inactive in assay [7], in assay [8], in assay [9], in assay [10], in [11] and in [12]. Besides, the result in [13], in assay [14], in assay [15], in assay [16], in [17] and in assay [18] was inactive. The call in assay [19] and in assay [20] was inactive.

As to `c1ccc(CNCc2ccccc2)cc1`, the result in assay [1], in assay [2], in assay [3], in assay [4], in [5] and in assay [6] was inactive. The outcome in assay [7], in [8], in assay [9], in assay [10], in [11] and in assay [12] was inactive. Besides, the result in [13], in assay [14], in [15], in assay [16], in assay [17] and in [18] was inactive. The outcome in assay [19] and in assay [20] was inactive.

On to `COCCCOCCCOC`, for which the call in [1], in assay [2], in [3], in assay [4], in [5] and in assay [6] was inactive. Also, the molecule was called inactive in assay [7], in assay [8], in assay [9], in assay [10], in [11] and in [12]. For the same molecule, the result in assay [13], in [14], in [15], in assay [16], in assay [17] and in assay [18] was inactive. The molecule was called inactive in [19] and in [20].
